Measurements from PubChem BioAssay AID686979 (National Center for Advancing Translational Sciences (NCATS), 2013).
About 50,000 (12%) of roughly 420,000 compounds were called active. Roughly 26% stayed inconclusive and do not appear here. The list comes from a sample in which actives are over-represented; it also holds similar structures and randomly drawn compounds. Unmarked numbers belong to inactive results. Calls follow the shape of the dose curve; as a rule, active = well fitted inhibition curve with a large enough effect; inconclusive = small, poorly fitted or top-dose-only effect; inactive = flat fitted curve, though single readings scatter.

Experiment: qHTS for Inhibitors of human tyrosyl-DNA phosphodiesterase 1 (TDP1): qHTS in cells in presence of CPT; also: nearly all actives have a fitted effect of over 55% in size
Settings: chicken DT40 Tdp1-/-;hTDP1 cells + 20 nM CPT, ATP luminescence, 48 h; series mostly up to 46.2 µM; activity change, negative = growth inhibition: at the top concentration
Procedure, shortened: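 Cell growth measured by CellTiter-Glo luminescence after a minimum 48 h, 37 C compound exposure with 20 nM CPT in Tdp1-knockout DT40 cells stably expressing hTDP1, seeded 400/well; qHTS titration format.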
% is scaled to controls: 0 for no effect and ±100 for the full control effect; potency is read from the fitted curve at half-maximal effect.

SMILES	activity change, negative = growth inhibition	Potency
COc1ccc(C23NCCN2C(=O)c2ccccc23)cc1 (centres undefined)	21.2%	
Nc1ncc(-c2cc3ccccc3oc2=O)s1	-16.5%	
O=C(CSCc1c(F)cccc1Cl)NCC1CCCO1 (centres undefined)	-10.4%	
Cc1ccc(Nc2nc(CSc3nnc(-c4ccncc4)n3-c3ccccc3C)cs2)cc1		13 µM (active)
Cc1ccc(C(=O)NC(C)c2ccccc2)cc1Br (centres undefined)	-16.3%	
CCN(c1ncnc2c1cnn2-c1ccc(C)cc1)C1CCCCC1	-0.498%	
O=C(CN1Cc2ccccc2OC(c2ccccc2)C1)N1CCCCC1c1cccnc1 (centres undefined)	-0.761% [at 9.04 µM]	
CCOc1ccc(NC(=O)CN(C)C(=O)COc2cccc(CC)c2)cc1OCC	-24.3%	
O=C(Nc1ccc(Br)cn1)c1ccc([N+](=O)[O-])o1		2.06 µM (active)
COc1cccc(CC(=O)N2CCCC(CCC(=O)N3CCN(c4ccccn4)CC3)C2)c1 (centres undefined)	-6.11%	
Cc1ccc(NC(=O)c2ccccn2)cc1S(=O)(=O)N1CCOCC1		inactive
CCSc1nnc(NC(=O)c2ccc(C)cc2)s1	-18.9%	
Cc1nc(SCC(=O)Nc2ccc(C(=O)O)cc2)n[nH]1	9.68%	
CC(C)OCC(O)CN1CCN(C(c2ccccc2)c2ccccc2)CC1 (centres undefined)	-17.3%	
COc1cc(C(O)c2nc(-c3cccc(C(=O)O)c3)cs2)ccc1F (centres undefined)	7.12%	
O=C(Cc1ccccc1)NNC1CC(=O)N(c2ccc(Br)cc2)C1=O (centres undefined)	1.27%	
COc1ccc(Oc2cn[nH]c2-c2ccc(OC)cc2O)cc1		25.9 µM (active)
NC1=CC(=O)C(=O)c2cccnc21		3.66 µM (active)
CCOC(=O)Nc1sc(C(=O)N(C)C)c(C)c1C(=O)OCC	-13.3%	
COc1cccc(NC(=O)CSc2nnc(Cc3ccc(OC)c(OC)c3)o2)c1		inactive
O=C(Oc1ccc(Br)cc1C(=S)N1CCOCC1)c1cccc([N+](=O)[O-])c1	-14.6%	
COCCCNC(=O)Cn1cc(/C=C(\C#N)C(=O)N2CCN(c3ccccc3)CC2)c2ccccc21	3.39%	
CC(C)CNC(=O)C(=O)NCC(c1ccc2c(c1)OCO2)N1CCOCC1 (centres undefined)	3.18%	
C#CCOCCOCCOCCNc1nc(N2CCN(C(=O)[C@H](CCCCN)n3cc(CCC(=O)O)nn3)CC2)nc(N2CCN(C(=O)[C@H](CCCCN)n3cc(CC(C)O)nn3)CC2)n1 (some centres undefined)	-5.59%	
COc1ccc(NC(=O)CN(C)C(=O)CC2CCCCC2)cc1	1.32%	

SMILES	activity change, negative = growth inhibition	Potency
CC(C)OC(=O)C(C#N)c1nc2ccccc2nc1N1CCN(Cc2ccccc2)CC1 (centres undefined)		23.1 µM (active)
CC(=O)Nc1ccc(S(=O)(=O)Nc2ccc(N3CCCCC3)cc2)cc1		4.61 µM (active)
CNc1cncc(-c2cccc(C(=O)N3CCOCC3)c2)n1	-12.1%	
O=C(CCN1C(=O)[C@@H]2Cc3ccccc3CN2C1=O)NCCc1ccccc1	-0.504%	
COc1c(C)cc(C(O)c2ncc(-c3cccc(C(F)(F)F)c3)[nH]2)cc1C (centres undefined)		23.1 µM (active)
O=C(CSc1nc2ccc(Nc3nc(N4CCOCC4)nc(N4CCOCC4)n3)cc2s1)NCc1ccco1		25.9 µM (active)
Cc1ccc(C)c(C(=O)N2CCC(n3nccc3NC(=O)C3CC3)CC2)c1	13.2%	
Cn1cc(CCC(=O)NC2CC2)c2ccccc21	-1.11%	
CC1CCCCC1NC(=O)Cn1cnc2c1c(=O)n(C)c(=O)n2C (centres undefined)	-10.2%	
CN(C(=O)CN1C(=O)NC(C)(CCc2ccccc2)C1=O)c1ccccc1 (centres undefined)	5.1%	
COc1ccccc1C(=O)N1C(CC(=O)Nc2ccccc2C)C(=O)NC2CCCCC21 (centres undefined)	-19%	
O=C(c1ccccc1Cl)N(Cc1ccccc1F)N1C(=O)CCCC1=O	1.6%	
Cc1ccc2c(cnn2C(=O)CCC(=O)NC2CCCC2)c1	0.0617%	
CN(NC(=O)C1CC(=O)N(c2ccccc2)C1)C1=NS(=O)(=O)c2ccccc21 (centres undefined)	8.09%	
CNc1cncc(-c2ccc(NS(C)(=O)=O)cc2)n1		2.91 µM (active)
CCCCN(CC)C(=O)c1ccccc1Oc1ccccc1		20.6 µM (active)
Cc1cc(C)n2nc(C(=O)N3CCN(Cc4ccc5c(c4)OCO5)CC3)nc2n1	2.69%	
N/C(=N\OS(=O)(=O)c1cccc([N+](=O)[O-])c1)c1ccncc1	19.5%	
COc1cc(NS(=O)(=O)c2ccccc2)ccc1-n1nc(C)cc1C	-9.7%	
NNc1cccc(C=Cc2ccccc2)cc1=O		2.06 µM (active)
CCOc1c2ccc(C(=O)NC3CCCc4ccccc43)cc2nn1CC (centres undefined)	-23.4%	
Cc1nc2ccccc2c(=O)n1Cc1ccc([N+](=O)[O-])cc1	-21.5%	
COc1ccccc1C(=O)Nc1ccnn1C1CCN(Cc2cnn(C)c2)CC1	6.7%	
COc1cccc(N2CC(C(=O)NCc3n[nH]c(=O)c4ccccc34)CC2=O)c1 (centres undefined)	-27.9%	
